From PubChem
In the library only some 2.4% were active in any assay of this set; here they are far more common.
D2 PAM-1: Beta-Arrestin HTS for Positive Allosteric Modulators of the Human D2 Dopamine Receptor: Potentiators; DiscoveRx D2 beta-arrestin cells, luminescence, 90 min; 100% = 57 uM dopamine signal; actives 0.23% (n = 360,000); potentiation, % (test concentration not listed); in the data active means potentiation above about 50%; inconclusive means mostly about 30% to 49%
Target sequence (P14416 whole entry, looked up): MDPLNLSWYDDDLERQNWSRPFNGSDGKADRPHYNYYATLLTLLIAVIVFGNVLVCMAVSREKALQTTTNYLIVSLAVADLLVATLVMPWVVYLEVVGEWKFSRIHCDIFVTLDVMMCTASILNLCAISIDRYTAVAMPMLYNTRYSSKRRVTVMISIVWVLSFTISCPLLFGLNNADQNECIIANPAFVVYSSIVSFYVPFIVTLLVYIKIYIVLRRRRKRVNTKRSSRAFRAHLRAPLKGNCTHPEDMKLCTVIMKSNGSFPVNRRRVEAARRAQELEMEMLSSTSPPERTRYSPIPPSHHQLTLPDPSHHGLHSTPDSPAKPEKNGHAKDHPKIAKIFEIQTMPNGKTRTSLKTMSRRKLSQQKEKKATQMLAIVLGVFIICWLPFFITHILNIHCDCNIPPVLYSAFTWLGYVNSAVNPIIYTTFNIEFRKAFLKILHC
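PathHunter D2 cells, attached overnight at 37 deg C, received compound in DMSO plus dopamine at EC20 (50 nM final) for 90 min at 37 deg C. Beta-arrestin recruitment was read as luminescence after 1 h with detection reagent at ambient temperature.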
D2 ag-1: HTS Assay for Allosteric Agonists of the Human D2 Dopamine Receptor: Primary Screen for Agonists. actives 0.53% (n = 340,000). HEK293 T-REx D2 cells, calcium flux agonist mode. D(2) dopamine receptor (Homo sapiens), P14416. activation, % at 2 µM. AID 485358, 2010;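 active means activation over 3 SD above normal in the single-dose calcium agonist read, cut at about 30% in these data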; further: 0% is about no effect
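In this primary screen, compounds producing a positive calcium signal within 180 s of addition to tetracycline-induced, force-coupled HEK293 Trex D2 cells are flagged; cells are dye-loaded with a no-wash calcium kit beforehand.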
D2 antagonist: HTS Assay for Allosteric Antagonists of the Human D2 Dopamine Receptor: Primary Screen for Antagonists | inhibition, % at 10 µM | HEK293 TREx D2 cells, calcium flux, dopamine EC80 | actives 2% (n = 340,000) | D(2) dopamine receptor (Homo sapiens), P14416; in the data active means inhibition above about 30%; inactive means below that, where a call was filed; further: 0% is about no effect
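Calcium flux kinetic readout in an inducible HEK293 TREx D2 line plated overnight at 30 C. After 180 s compound exposure, an EC80 dopamine challenge follows with another 180 s kinetic read to detect antagonism.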
D2 PAM-2: HTS Assay for Positive Allosteric Modulators of the Human D2 Dopamine Receptor: Primary Screen for Potentiators; HEK293 T-REx D2, calcium flux, EC20 dopamine potentiation; actives 0.34% (n = 340,000); AID 485347, 2010; potentiation, % at 10 µM; D(2) dopamine receptor (Homo sapiens), P14416;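 active means potentiation over 3 SD above the plate norm, cut at about 30% in these data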; further: 0% is about no effect
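Primary screen. Calcium kinetics in induced HEK293 T-REx D2 cells: compound pre-addition 180 s, EC20 dopamine, 180 s more.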
D2 ag-2: Beta-Arrestin HTS for Positive Allosteric Modulators of the Human D2 Dopamine Receptor: Agonists; D(2) dopamine receptor (Homo sapiens), P14416; DiscoveRx PathHunter D2 beta-arrestin, luminescence, 90 min; 100% = 57 uM dopamine signal; activation, % (concentration not given with the values); actives 0.084% (n = 360,000); AID 624465, 2012; in the data active means activation above about 40%; inconclusive means between about 15% and that limit
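Agonist mode: compounds alone added to overnight-plated D2 PathHunter cells for 90 min at 37 C, with 57 uM final dopamine (EC100) defining full response. Beta-arrestin recruitment detected by chemiluminescent reagent, read after 1 h at ambient temperature.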
* = called active by the depositor; u = inconclusive; x = no result shown.

SMILES	D2 PAM-1	D2 ag-1	D2 antagonist	D2 PAM-2	D2 ag-2
CCOC(=O)C1CCN(CC(=O)Nc2c(C(=O)OC)[nH]c3ccc(Cl)cc23)CC1	10	0	-12	x	8
COc1ccc(CCNC(=O)COC(=O)c2ccc(N3CCCC3=O)cc2)cc1OC	3	2	-2	11	2
CCOC(=O)C1CCN(Cc2ccc3ccccc3c2)CC1	-3	13	9	-16	0
CC(C)CCNC(=O)CCc1nnc(Cc2c[nH]c3ccccc23)o1	-2	1	-5	1	-2
CC[C@@H](C(=O)[C@@H](C)[C@@H](O)[C@H](C)[C@@H]1O[C@@H]([C@@H](CC)C(=O)O)CC[C@@H]1C)[C@H]1O[C@]2(C=C[C@@H](O)[C@]3(CC[C@@](C)([C@H]4CC[C@](O)(CC)[C@H](C)O4)O3)O2)[C@H](C)C[C@@H]1C	64*	x	x	x	13
COc1ccc(OCC(=O)Nc2ccc3c(c2)nc(CN2CCCC2)n3C)cc1	-34	0	45*	-36	-1
CCOC(=O)Cc1cc(=O)n2[nH]c(C)c(-c3ccc(OC)cc3)c2n1	-15	-1	-12	31*	-1
CC(C)Sc1nnc(-c2ccc(S(=O)(=O)N3CCOCC3)cc2)n1C	2	0	35*	-2	-4
COc1ccccc1N1CCN(C/C(C)=C/c2ccccc2)CC1	-18	0	74*	-23	-2
Cn1c(=O)[nH]c(=O)c2c1ncn2CCN1CCOCC1	-18	0	38*	6	-1
Cc1ccc(NC(=O)C2CCN(S(=O)(=O)c3c(C)noc3/C=C/N(C)C)CC2)cc1	-12	1	-29	4	-1
C=CCn1c(=O)c(C#N)cc2c(=O)n3ccccc3nc21	-7	0	58*	1	-1
Cc1ccc(Cn2c(=O)c3ccccc3n3c(-c4ccccc4)nnc23)cc1	x	1	x	3	x
Cc1c2cnn(CC(=O)NCc3ccc(F)cc3)c(=O)c2c(C)n1Cc1cccc(Cl)c1	x	0	x	3	x
CCCn1c(SCC(=O)N2CCN(C(=O)c3ccco3)CC2)nc2ccccc2c1=O	5	1	31*	-2	-2
COC(=O)Nc1nnc(/C=C/c2ccc(OC)cc2)s1	9	2	31*	1	3
COc1ccc(C(C)=O)cc1COC(=O)Cc1n[nH]c(=O)c2ccccc12	-3	0	33*	5	-3
COc1ccc2c(c1OC)C(=O)N1c3ccccc3C(=O)N(c3ccc(F)cc3)C21 (centres undefined)	0	0	41*	x	-2
COc1ccc(NC(=O)NCCN2CCN(c3cc(OC)ccc3OC)CC2)cc1	-3	0	-8	-8	-3
Cc1oc2ncn(CC(C)C)c(=O)c2c1C(=O)NC(C)c1ccccc1 (centres undefined)	x	-2	x	4	x
COc1cccc(NC(=O)c2ccc3c(c2)CCCC3)c1	-20	0	-5	-6	0
COc1ccc2c3c(cccc13)C(=O)CC2	-8	49*	-15	-11	-4
CCN(Cc1ccccc1)S(=O)(=O)c1ccc(C(=O)Nc2nnc(-c3ccccc3OC)o2)cc1	-1	1	42*	-2	1
COc1ccccc1NC(=O)CSc1nc2ccccc2c2nc(-c3ccccc3)nn12	x	0	x	10	x
CC(=O)NNC(=S)NC(=O)C(c1ccccc1)c1ccccc1	-8	2	9	-1	1
SMILES	D2 PAM-1	D2 ag-1	D2 antagonist	D2 PAM-2	D2 ag-2
CCCOc1cccc(C(=O)N2CCCCC2CCN2CCCCC2)c1 (centres undefined)	x	x	x	-21	x
O=C1CN(C(=O)COc2ccc(Cl)cc2Cl)c2ccccc2N1	3	1	30*	-4	-2
COC(=O)c1cc2sc(C)cc2n1Cc1ccc(Br)cc1F	x	x	x	3	x
O=c1oc2cc(O)ccc2cc1-c1nc2c(s1)CCc1ccccc1-2	15	141*	80*	-24	1
Cn1nccc1C(=O)NC1CCN(Cc2ccccc2)CC1	-25	0	55*	-19	3
Cc1ccc(C(=O)c2sc(Nc3ccc(F)cc3)nc2N)c(C)c1	x	0	x	6	x
O=C(c1ccccc1O)N1N=C(C(F)(F)F)CC1(O)c1ccc([N+](=O)[O-])cc1 (centres undefined)	-13	1	-6	-7	-7
COc1ccc2[nH]cc(CCN=C(NC(=O)c3ccccc3F)Nc3nc(C)cc(C)n3)c2c1	x	-1	x	23	x
Cn1nnc2c(N3CCN(c4cccc(Cl)c4)CC3)ncnc21	x	-1	x	7	x
O=C(c1ccc(NC(=O)C2(c3ccccc3)CCOCC2)cc1)N1CCOCC1	-2	-1	32*	7	-1
COc1ccc(C(=O)Nc2cc(C)c(NC(=O)c3ccccn3)cn2)cc1	-3	0	-24	35*	-2
Cc1nc2sccn2c(=O)c1CCN1CCC(=C(c2ccc(F)cc2)c2ccc(F)cc2)CC1	-37	-1	78*	-30	-2
Cc1nn(C)c(C)c1/C=N/NC(=O)CCn1cc([N+](=O)[O-])cn1	-8	0	32*	6	-2
CCN(CC)c1ccc2cc(C(=O)Nc3ccccn3)c(=O)oc2c1	0	39*	2	5	0
COc1ccc(Cl)cc1NC(=O)Cn1nc(Cc2ccncc2)c2ccccc2c1=O	x	0	x	6	x
Cc1ccc(C)c2[nH]c(=O)c(CN(Cc3cccs3)C(=S)NCc3ccco3)cc12	-8	2	53*	6	0
Cc1ccc2oc(=O)c3cc(C(=O)Nc4cccc(C#N)c4)sc3c2c1	x	-1	x	-11	x
O=C(O)c1ccc(NS(=O)(=O)c2ccc3c(c2)C(=O)c2ccccc2C3=O)cc1	29	0	-8	2	3
CN1CCN(C(=O)CCN2C(=O)/C(=C/c3cccc(Br)c3)SC2=S)CC1	-8	0	31*	3	-3
CNC(=S)NC1CC2CCCC(C1)N2Cc1ccccc1OC (centres undefined)	-17	1	0	-8	1
COc1ccc(Nc2ncc3c(n2)CC(c2ccc(OC)cc2)CC3=O)cc1 (centres undefined)	-3	3	-22	x	-1
C#CC(C)(C)NS(=O)(=O)c1cc(-c2nnc(Nc3ccc(C)cc3)c3ccccc23)ccc1C	x	0	x	3	x
CC(NC(=O)c1ccccc1Cl)c1nnc(SCC(=O)Nc2ccc(C(=O)O)cc2)n1C (centres undefined)	-3	-1	30*	-2	0
O=C(CC(=O)Nc1ccc(F)cc1F)Nc1ccc(F)cc1F	-5	-2	23	-6	-1
O=[N+]([O-])c1ccc(Cl)c(S(=O)(=O)Nc2cccc(-c3ccc(N4CCOCC4)nn3)c2)c1	17	1	34*	-5	3
